Values without a mark were called inactive. Records with an inconclusive call do not appear. Entries that show only a call come without a potency. Calls of active or inactive are those of the source. Unless noted, calls come from the whole dose curve; as a rule, active = well fitted curve in the direction sought with a large enough effect in the repeat runs; inconclusive = weak or mixed curves; inactive = no such curve, though single readings can be large; an effect the other way counts as inactive or inconclusive.
Experiments:
[1] = qHTS assay to test for compound auto fluorescence at 535 nm (green) in HEK293 cells (AID 720680)
[2] = qHTS assay to test for compound auto fluorescence at 460 nm (blue) in HEK293 cell free culture (AID 720681)
Method in brief: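 Test compounds were pinned into cell-free culture medium (DMEM with 10% FBS) and fluorescence was read directly at Ex/Em 405/460 nm. Signals were expressed as fluorescence equivalents of triamterene, with DMSO vehicle as control.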

[3] = qHTS assay to test for compound auto fluorescence at 535 nm (green) in HEK293 cell free culture (AID 720682)
Method in brief: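 Green-label autofluorescence (485 nm excitation, 535 nm emission) measured on compound added to cell-free culture medium (DMEM, 10% FBS). Output is expressed relative to fluorescein.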

[4] = qHTS assay to test for compound auto fluorescence at 590 nm (red) in HEK293 cell free culture (AID 720683)
Method in brief: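 Tox21 10K library compounds were pinned into cell-free DMEM with 10% FBS and fluorescence was read at excitation 540 nm. Activity is expressed as Rose Bengal sodium equivalency.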

[5] = qHTS assay to test for compound auto fluorescence at 590 nm (red) in HepG2 cell free culture (AID 720684)
Method in brief: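 Red fluorescence (540 nm excitation, 590 nm emission) was measured after compound transfer into cell-free MEM supplemented with 10% FBS. Values are equivalencies against Rose Bengal sodium.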

[6] = qHTS assay to test for compound auto fluorescence at 460 nm (blue) in HepG2 cell free culture (AID 720685)
Method in brief: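 Compound (23 nL) or DMSO pinned into cell-free MEM with 10% FBS; blue fluorescence read at 405/460 nm excitation/emission, expressed as auto-fluorescence equivalency to triamterene.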

[7] = qHTS assay to test for compound auto fluorescence at 460 nm (blue) in HepG2 cells (AID 720687)
Method in brief: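 Cells (2,000/well in MEM with 10% FBS) attached overnight at 37 C, then were exposed to compound or DMSO for 1 hr at 37 C, 5% CO2. Fluorescence read at Ex/Em 405/460 nm, expressed as triamterene-equivalent signal.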

[8] = molecular target: Glucocorticoid receptor (Homo sapiens) (UniProt P04150); assay: qHTS assay to identify small molecule agonists of the glucocorticoid receptor (GR) signaling pathway (AID 720691; active = well fitted activation curve with a large enough effect in the signal ratio in the repeat runs, not every such curve was filed as active; the % refers to the signal ratio)
Chain of Glucocorticoid receptor (Homo sapiens) (P04150 whole entry, looked up): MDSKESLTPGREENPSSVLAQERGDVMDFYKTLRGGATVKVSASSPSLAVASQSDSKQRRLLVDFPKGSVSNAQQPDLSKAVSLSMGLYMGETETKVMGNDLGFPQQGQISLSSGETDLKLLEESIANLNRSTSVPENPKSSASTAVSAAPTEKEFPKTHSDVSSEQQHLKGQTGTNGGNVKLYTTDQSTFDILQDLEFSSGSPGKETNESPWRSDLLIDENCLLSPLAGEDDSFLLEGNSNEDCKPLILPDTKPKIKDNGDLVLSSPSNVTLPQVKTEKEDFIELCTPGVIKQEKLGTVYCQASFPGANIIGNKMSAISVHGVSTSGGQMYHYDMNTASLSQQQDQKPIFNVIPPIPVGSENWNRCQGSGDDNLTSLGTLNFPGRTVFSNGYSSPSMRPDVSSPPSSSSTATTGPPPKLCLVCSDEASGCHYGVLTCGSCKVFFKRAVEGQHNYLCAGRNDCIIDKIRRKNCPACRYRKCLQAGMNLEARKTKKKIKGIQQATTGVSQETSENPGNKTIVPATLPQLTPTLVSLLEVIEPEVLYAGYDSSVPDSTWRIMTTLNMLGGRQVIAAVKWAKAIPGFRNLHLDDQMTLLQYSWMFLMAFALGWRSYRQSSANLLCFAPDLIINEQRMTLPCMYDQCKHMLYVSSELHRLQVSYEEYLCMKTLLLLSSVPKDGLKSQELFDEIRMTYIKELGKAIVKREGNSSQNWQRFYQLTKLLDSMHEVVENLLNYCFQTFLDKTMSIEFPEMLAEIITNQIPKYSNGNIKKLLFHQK
Method in brief: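 Fluorescence intensity from LiveBLAzer B/G FRET substrate (2 h, room temperature) reports beta-lactamase expression driven by the glucocorticoid response element in GR-bla HeLa cells after 18 h compound exposure at 37 C.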

[9] = molecular target: Glucocorticoid receptor (Homo sapiens) (UniProt P04150); assay: qHTS assay to identify small molecule antagonists of the glucocorticoid receptor (GR) signaling pathway (AID 720692; active = well fitted inhibition curve with a large enough effect in the signal ratio in the repeat runs, not every such curve was filed as active; the % refers to the signal ratio)
Method in brief: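 HeLa GR-bla cells; cmpd + dex 5 nM final, 18 h 37 C; LiveBLAzer B/G FRET substrate 2 h RT; fluorescence intensity read. Antagonist mode, qHTS.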

[10] = qHTS assay for identifying genotoxic compounds that show differential cytotoxicity against isogenic chicken DT40 cell lines with known DNA damage response pathways - wild type cell line (AID 743012); note: nearly all actives have a fitted effect of over 60% in size
Method in brief: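 Wild type DT40, 300 cells/well, ~0.5 h settle at 37 C/5% CO2; compounds in DMSO added by pintool; 40 h at 37 C/5% CO2; CellTiter-Glo, 30 min RT; luminescence.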

[11] = qHTS assay for identifying genotoxic compounds that show differential cytotoxicity against isogenic chicken DT40 cell lines with known DNA damage response pathways - Rev3 mutant cell line (AID 743014); note: nearly all actives have a fitted effect of over 55% in size
[12] = qHTS assay for identifying genotoxic compounds that show differential cytotoxicity against isogenic chicken DT40 cell lines with known DNA damage response pathways - Rad54/Ku70 mutant cell line (AID 743015); note: nearly all actives have a fitted effect of over 60% in size
[13] = qHTS assay to identify small molecule antagonists of the androgen receptor (AR) signaling pathway - cell viability counter screen (AID 743033; note: nearly all actives have a fitted effect of over 45% in size)
[14] = qHTS assay to identify small molecule antagonists of the androgen receptor (AR) signaling pathway using the MDA cell line - cell viability counter screen (AID 743041; note: nearly all actives have a fitted effect of over 45% in size)
Method in brief: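 MDA-kb2 AR-luc human breast carcinoma cells (MMTV-luciferase, AR/GR responsive) were treated with compounds plus R1881 agonist for 16 h at 37 °C. Viability was read as CellTiter-Fluor fluorescence in the same wells as the reporter assay.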

[15] = qHTS assay to identify small molecule antagonists of the glucocorticoid receptor (GR) signaling pathway - cell viability counter screen (AID 720693); note: nearly all actives have a fitted effect of over 55% in size
[16] = qHTS assay to test for compound auto fluorescence at 535 nm (green) in HepG2 cell free culture (AID 720686)
[17] = molecular target: Androgen receptor (Homo sapiens) (UniProt P10275); assay: qHTS assay to identify small molecule antagonists of the androgen receptor (AR) signaling pathway (AID 743035; active = well fitted inhibition curve with a large enough effect in the signal ratio in the repeat runs, not every such curve was filed as active; the % refers to the signal ratio)
Chain of Androgen receptor (Homo sapiens) (P10275 whole entry, looked up): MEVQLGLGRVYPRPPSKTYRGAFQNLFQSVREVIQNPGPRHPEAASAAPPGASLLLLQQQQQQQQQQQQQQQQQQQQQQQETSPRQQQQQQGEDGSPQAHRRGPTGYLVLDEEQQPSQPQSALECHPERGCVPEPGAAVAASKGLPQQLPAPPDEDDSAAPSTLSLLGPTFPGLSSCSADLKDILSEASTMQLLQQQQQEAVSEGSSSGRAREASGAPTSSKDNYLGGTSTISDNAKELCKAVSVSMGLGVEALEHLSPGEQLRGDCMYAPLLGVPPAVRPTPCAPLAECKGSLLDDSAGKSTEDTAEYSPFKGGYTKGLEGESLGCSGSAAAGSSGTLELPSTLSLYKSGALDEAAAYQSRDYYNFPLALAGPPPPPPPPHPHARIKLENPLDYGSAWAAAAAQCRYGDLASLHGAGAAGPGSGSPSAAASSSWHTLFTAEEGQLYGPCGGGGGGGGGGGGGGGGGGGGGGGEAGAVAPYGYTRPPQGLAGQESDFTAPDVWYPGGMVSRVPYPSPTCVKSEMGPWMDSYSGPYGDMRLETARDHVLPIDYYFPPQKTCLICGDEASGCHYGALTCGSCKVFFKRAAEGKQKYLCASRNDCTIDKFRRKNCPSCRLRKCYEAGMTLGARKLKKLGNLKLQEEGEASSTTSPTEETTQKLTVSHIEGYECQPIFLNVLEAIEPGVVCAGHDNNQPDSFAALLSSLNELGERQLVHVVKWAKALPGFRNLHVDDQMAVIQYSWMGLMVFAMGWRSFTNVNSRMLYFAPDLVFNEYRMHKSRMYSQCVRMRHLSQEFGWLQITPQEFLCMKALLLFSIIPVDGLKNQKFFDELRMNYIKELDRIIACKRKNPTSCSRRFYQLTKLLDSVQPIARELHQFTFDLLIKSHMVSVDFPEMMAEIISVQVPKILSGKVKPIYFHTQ
Method in brief: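 Fluorescence from a beta-lactamase FRET substrate (LiveBLAzer B/G, 2 h, room temperature) measured inhibition of R1881-stimulated signaling in GeneBLAzer AR-UAS-bla HEK293 cells exposed to compound for 16 h at 37C.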

[18] = molecular target: Androgen receptor (Homo sapiens) (UniProt P10275); assay: qHTS assay to identify small molecule agonists of the androgen receptor (AR) signaling pathway (AID 743036; active = well fitted activation curve with a large enough effect in the signal ratio in the repeat runs, with a control signal flat, not every such curve was filed as active; the % refers to the signal ratio)
Method in brief: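 AR-UAS-bla HEK293 cells, plated 4 h before dosing, were treated with compound for 16 h at 37C. beta-Lactamase reporter read after 2 h with LiveBLAzer B/G FRET substrate at room temperature.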

[19] = molecular target: Androgen receptor (Homo sapiens) (UniProt P10275); assay: qHTS assay to identify small molecule agonists of the androgen receptor (AR) signaling pathway using the MDA cell line (AID 743040; note: nearly all actives have a fitted effect of over 20% in size; note: potency is the fitted concentration of half-maximal effect)
Method in brief: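 MDA-kb2 breast carcinoma cells stably carrying an MMTV-driven luciferase reporter (AR- and GR-responsive) were seeded and held 5 h at 37C, 0% CO2, then exposed to compounds in DMSO for 16 h. Luminescence was read 30 min after ONE-Glo addition.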

[20] = molecular target: Androgen receptor (Homo sapiens) (UniProt P10275); assay: qHTS assay to identify small molecule antagonists of the androgen receptor (AR) signaling pathway using the MDA cell line (AID 743042; note: nearly all actives have a fitted effect of over 55% in size)
Method in brief: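 MDA-kb2 cells (human breast carcinoma, stably carrying an MMTV-luciferase reporter responsive to AR and GR) were plated at 3,000 cells/well and preincubated 5 hr at 37C, then given compound plus R1881 agonist for 16 h. ONE-Glo luminescence was read.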

O=Cc1ccccc1Cl
outcome [1]: inactive | outcome [2]: inactive | outcome [3]: inactive | outcome [4]: inactive | outcome [5]: inactive | outcome [6]: inactive | outcome [7]: inactive | Potency [8]: inactive | outcome [9]: inactive | Potency [10]: inactive | Potency [11]: inactive | Potency [12]: inactive | outcome [13]: inactive | Potency [14]: inactive

Cc1ccc(C(C)NC(=O)[C@@H](NC(=O)OC(C)C)C(C)C)cc1 (stereo not given in full)
outcome [1]: inactive | outcome [2]: inactive | outcome [3]: inactive | outcome [4]: inactive | outcome [5]: inactive | outcome [6]: inactive | outcome [7]: inactive | Potency [8]: inactive | outcome [9]: inactive | outcome [15]: inactive | Potency [10]: inactive | Potency [11]: inactive | Potency [12]: inactive | outcome [13]: inactive | Potency [14]: inactive

CN1CCOC(c2ccccc2)c2ccccc2C1 (stereo not given)
fluorescence, % of fluorescein [1]: -0.0031% [at 18.6 µM] | fluorescence, % of fluorescent control [2]: -0.103% [at 18.6 µM] | activity change [3]: -0.0245% [at 18.6 µM] | fluorescence, % of fluorescent control [4]: -0.107% [at 18.6 µM] | fluorescence, % of Rose Bengal [5]: 0.115% [at 18.6 µM] | fluorescence, % of fluorescent control [6]: -0.0245% [at 18.6 µM] | fluorescence, % of fluorescein control [16]: 0.0063% [at 18.6 µM] | outcome [15]: inactive | Potency [14]: inactive

O=C(Cn1ccnc1[N+](=O)[O-])NCc1ccccc1
outcome [1]: inactive | outcome [2]: inactive | outcome [3]: inactive | outcome [4]: inactive | outcome [5]: inactive | outcome [6]: inactive | outcome [7]: inactive | Potency [8]: inactive | outcome [9]: inactive | outcome [15]: inactive | Potency [10]: inactive | Potency [11]: inactive | Potency [12]: inactive | outcome [13]: inactive | Potency [14]: inactive

C=C(C)[C@@H]1CC=C(C)C(=O)C1
outcome [1]: inactive | outcome [2]: inactive | outcome [3]: inactive | outcome [4]: inactive | outcome [5]: inactive | outcome [6]: inactive | outcome [7]: inactive | Potency [8]: inactive | outcome [9]: inactive | outcome [15]: inactive | Potency [11]: inactive | Potency [12]: inactive | outcome [13]: inactive | Potency [14]: inactive

CC(C)=CCC[C@@](C)(O)[C@H]1CC=C(C)CC1
outcome [1]: inactive | outcome [2]: inactive | outcome [4]: inactive | outcome [5]: inactive | outcome [6]: inactive | outcome [16]: inactive | outcome [7]: inactive | Potency [8]: inactive | outcome [9]: inactive | outcome [15]: inactive | Potency [10]: inactive | Potency [11]: inactive | Potency [12]: inactive | outcome [13]: inactive | Potency [14]: inactive

OCCN1CCOCC1
outcome [1]: inactive | outcome [2]: inactive | outcome [3]: inactive | outcome [4]: inactive | outcome [5]: inactive | outcome [6]: inactive | outcome [16]: inactive | outcome [15]: inactive | Potency [11]: inactive | Potency [12]: inactive | outcome [13]: inactive | Potency [14]: inactive

CO/N=C(/C(=O)N[C@@H]1C(=O)N2C(C(=O)[O-])=C(C[n+]3ccn4ncccc43)CS[C@H]12)c1nsc(N)n1
outcome [1]: inactive | outcome [2]: inactive | outcome [3]: inactive | outcome [4]: inactive | outcome [5]: inactive | outcome [6]: inactive | outcome [7]: inactive | Potency [8]: inactive | outcome [9]: inactive | outcome [15]: inactive | Potency [10]: inactive | Potency [11]: inactive | Potency [12]: inactive | outcome [13]: inactive | Potency [14]: inactive

CC(C)CO
outcome [1]: inactive | outcome [2]: inactive | outcome [4]: inactive | outcome [5]: inactive | outcome [6]: inactive | outcome [16]: inactive | outcome [7]: inactive | Potency [8]: inactive | outcome [9]: inactive | outcome [15]: inactive | Potency [10]: inactive | Potency [11]: inactive | Potency [12]: inactive | outcome [13]: inactive | Potency [14]: inactive

CC(N)CCCC(C)(C)O (stereo not given)
outcome [1]: inactive | outcome [2]: inactive | outcome [3]: inactive | outcome [4]: inactive | outcome [5]: inactive | outcome [6]: inactive | outcome [7]: inactive | Potency [8]: inactive | outcome [9]: inactive | outcome [15]: inactive | Potency [10]: inactive | Potency [11]: inactive | Potency [12]: inactive | outcome [13]: inactive | Potency [14]: inactive

CC(C)Cn1cnc2c1c(=O)n(C)c(=O)n2C
outcome [1]: inactive | outcome [2]: inactive | outcome [3]: inactive | outcome [4]: inactive | outcome [5]: inactive | outcome [6]: inactive | outcome [7]: inactive | Potency [8]: inactive | outcome [15]: inactive | Potency [10]: inactive | Potency [11]: inactive | Potency [12]: inactive | outcome [13]: inactive | Potency [14]: inactive

CC(=O)c1cc(C)oc1C
outcome [1]: inactive | outcome [2]: inactive | outcome [3]: inactive | outcome [4]: inactive | outcome [5]: inactive | outcome [6]: inactive | Potency [8]: inactive | outcome [15]: inactive | Potency [10]: inactive | Potency [12]: inactive | outcome [13]: inactive | outcome [17]: inactive | outcome [18]: inactive | Potency [19]: inactive | Potency [14]: inactive | outcome [20]: inactive

CC(C)OC(=O)CCC(=O)OC(C)C
outcome [1]: inactive | outcome [2]: inactive | outcome [4]: inactive | outcome [5]: inactive | outcome [6]: inactive | outcome [16]: inactive | outcome [7]: inactive | Potency [8]: inactive | outcome [9]: inactive | outcome [15]: inactive | Potency [10]: inactive | Potency [11]: inactive | Potency [12]: inactive | outcome [13]: inactive | Potency [14]: inactive

N[C@@H](CSCCCO)C(=O)O
outcome [1]: inactive | outcome [2]: inactive | outcome [3]: inactive | outcome [4]: inactive | outcome [5]: inactive | outcome [6]: inactive | outcome [9]: inactive | outcome [15]: inactive | Potency [10]: inactive | Potency [11]: inactive | Potency [12]: inactive | outcome [13]: inactive | outcome [17]: inactive | outcome [18]: inactive | Potency [19]: 33.5 µM (active) | Potency [14]: inactive | outcome [20]: inactive

OCC(O)CN1CCN(c2ccccc2)CC1 (stereo not given)
outcome [1]: inactive | outcome [2]: inactive | outcome [3]: inactive | outcome [4]: inactive | outcome [5]: inactive | outcome [6]: inactive | outcome [7]: inactive | Potency [8]: inactive | outcome [9]: inactive | outcome [15]: inactive | Potency [11]: inactive | Potency [12]: inactive | outcome [13]: inactive | Potency [14]: inactive

C=CC/C=C/C
outcome [1]: inactive | outcome [2]: inactive | outcome [3]: inactive | outcome [4]: inactive | outcome [5]: inactive | outcome [6]: inactive | outcome [7]: inactive | Potency [8]: inactive | outcome [9]: inactive | outcome [15]: inactive | Potency [10]: inactive | Potency [11]: inactive | Potency [12]: inactive | outcome [13]: inactive | Potency [14]: inactive

O=C(CCCCC(=O)Nc1c(I)cc(I)c(C(=O)O)c1I)Nc1c(I)cc(I)c(C(=O)O)c1I
outcome [1]: inactive | outcome [3]: inactive | outcome [4]: inactive | outcome [5]: inactive | outcome [6]: inactive | outcome [16]: inactive | outcome [7]: inactive | Potency [8]: inactive | outcome [9]: inactive | outcome [15]: inactive | Potency [10]: inactive | Potency [11]: inactive | Potency [12]: inactive | outcome [13]: inactive | Potency [14]: inactive

— PubChem BioAssay (Tox21)
